The list is a sample of the results.
Cav32 inh – Cav3.2 calcium influx blockers – cell-based, Fluo-4 calcium fluorescence, FDSS, MLSMR library, primary screen; B-score at 10 µM; 4% of 100,000 active; Cav3.2-expressing cells; hits give low values;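 active = single-dose well whose peak fluorescence ratio is a statistical outlier from its plate by either plate-standardised score or position-corrected B-score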
CYP2C9 inh – blockers of cytochrome P450 2C9 activity – biochemical, luminescence, ADME assay, primary screen. CYP2C9 Supersomes, luciferin-H conversion. inhibition, % at 5 µM. 20% of 96,000 active. AID 777, 2007;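 active = blocking of liver enzyme CYP2C9 beyond about 50% at 5 µM, limit read from the data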
CYP2C19 inhib – blockers of cytochrome P450 2C19 activity – biochemical, luminescence, ADME assay, primary screen. inhibition, % at 5 µM. P33261. 21% of 96,000 active. CYP2C19 Supersomes, luciferin-H EGE luminescence, 30 min;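 active = CYP2C19 inhibition above a set limit at 5 µM in the primary screen, cut at about 50% in these data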
CYP2C19 activ – human CYP2C19 activators, primary screen, biochemical, luminescence; recombinant CYP2C19, luciferin-H EGE luminescence; hits give high values; 0 = fully inhibited enzyme, 1 = untreated enzyme; activation factor at 5 µM; 96,000 tested, under 10 active; Cytochrome P450 2C19 (Homo sapiens), P33261;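 active = activation factor of at least 2 at 5 µM in the primary screen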
CYP2C9 act – human CYP2C9 activators, primary screen, biochemical, luminescence; 1.4% of 96,000 active; activation factor at 5 µM; recombinant CYP2C9, luciferin-H conversion; hits give high values; factor 1 = untreated enzyme, 0 = blocked;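 active = activation factor of 2 or more for CYP2C9 at a 5 µM dose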
Hits are given with their value.

Cc1ccc(S(=O)(=O)[N-]c2nc3ccccc3nc2-n2cc[n+](CCC(C)C)c2)cc1 was read as Cav32 inh inactive, CYP2C9 inh 94, CYP2C19 inhib 56, CYP2C19 activ inactive and CYP2C9 act inactive.
CCOc1ccc(-n2ccnc2SCC(=O)Nc2nnc(CC)s2)cc1 was read as Cav32 inh inactive, CYP2C9 inh inactive, CYP2C19 inhib inactive, CYP2C19 activ inactive and CYP2C9 act inactive.
Cc1ccc(C(=O)O)cc1N1C(=O)c2cccc3cc(Br)cc(c23)C1=O was read as CYP2C9 inh inactive, CYP2C19 inhib inactive, CYP2C19 activ inactive and CYP2C9 act inactive.
`Fc1ccccc1N1CCN(Cc2nc(-c3ccccc3)no2)CC1` gave Cav32 inh inactive, CYP2C9 inh inactive, CYP2C19 inhib inactive, CYP2C19 activ inactive and CYP2C9 act inactive.
`COc1ccc(C(CC(=O)O)NC(=O)COc2ccccc2)cc1` (stereo not given) gave Cav32 inh inactive.
`COC(=O)c1ccc(NC(=S)Nc2ccc3ccccc3c2)cc1` gave Cav32 inh inactive, CYP2C9 inh inactive, CYP2C19 inhib inactive, CYP2C19 activ inactive and CYP2C9 act inactive.
`COc1ccccc1C(=O)N1CCN(c2ccccn2)CC1` gave CYP2C9 inh inactive, CYP2C19 inhib inactive, CYP2C19 activ inactive and CYP2C9 act inactive.
For Cc1ccc(C2CC(=O)N(c3ccc(F)cc3)C3=C2C(=O)CCC3)cc1 (stereo not given) the results were Cav32 inh inactive, CYP2C9 inh inactive, CYP2C19 inhib inactive, CYP2C19 activ inactive and CYP2C9 act inactive.
CCc1cccc(NC(=O)CN2C(=O)NC3(CCCCCCC3)C2=O)c1 was read as Cav32 inh inactive, CYP2C9 inh inactive, CYP2C19 inhib inactive, CYP2C19 activ inactive and CYP2C9 act inactive.
Screening COc1cc(Br)c(S(=O)(=O)Nc2c(C)n(C)n(-c3ccccc3)c2=O)cc1OC returned Cav32 inh inactive, CYP2C9 inh inactive, CYP2C19 inhib inactive, CYP2C19 activ inactive and CYP2C9 act inactive.
For O=C(C1=C[C@H](c2ccc3c(c2)OCO3)C[C@H](OCc2ccc(CO)cc2)O1)N1CCOCC1 the results were Cav32 inh inactive.
CCc1nc2ccccc2c(=O)n1NC(=O)c1c(O)c2cccc3c2n(c1=O)CCC3 was read as Cav32 inh -6.1, CYP2C9 inh inactive, CYP2C19 inhib inactive, CYP2C19 activ inactive and CYP2C9 act inactive.
O=C(CSc1nccc(=O)[nH]1)N1CCc2ccccc2C1 was read as Cav32 inh inactive, CYP2C9 inh inactive, CYP2C19 inhib inactive, CYP2C19 activ inactive and CYP2C9 act inactive.
Screening COC(=O)CSc1nnc(-c2ccoc2C)n1-c1ccc(C)cc1 returned Cav32 inh inactive, CYP2C9 inh inactive, CYP2C19 inhib inactive, CYP2C19 activ inactive and CYP2C9 act inactive.
`CCCCCn1c(=O)[nH]c2cc(C(=O)NCCc3ccc(OC)c(OC)c3)ccc2c1=O` gave Cav32 inh inactive, CYP2C9 inh 70, CYP2C19 inhib 59, CYP2C19 activ inactive and CYP2C9 act inactive.
Screening CCOC(=O)C1CCN(C(=O)c2cccc(C(=O)N3CCC(C(=O)OCC)CC3)c2)CC1 returned Cav32 inh inactive, CYP2C9 inh inactive, CYP2C19 inhib inactive, CYP2C19 activ inactive and CYP2C9 act inactive.
Cc1ccc(S(=O)(=O)CCc2nc3ccccc3n2CCC#N)cc1 was read as Cav32 inh inactive, CYP2C9 inh inactive, CYP2C19 inhib 51, CYP2C19 activ inactive and CYP2C9 act inactive.
For C=CCN(CC=C)C(=S)NC(=O)c1ccc(-c2ccccc2)cc1 the results were Cav32 inh -4.4, CYP2C9 inh inactive, CYP2C19 inhib inactive, CYP2C19 activ inactive and CYP2C9 act inactive.
CCOC(=O)C1=C(c2ccccc2)Nc2ncnn2C1c1cccc(OC)c1OC (stereo not given) was read as Cav32 inh 3.4, CYP2C9 inh inactive, CYP2C19 inhib inactive, CYP2C19 activ inactive and CYP2C9 act inactive.
CC(C)C(O)(C#CCN1CCCCC1)c1ccccc1 (stereo not given) was read as Cav32 inh inactive, CYP2C9 inh inactive, CYP2C19 inhib 71.5, CYP2C19 activ inactive and CYP2C9 act inactive.
`O=C(COC(=O)C1=Cc2ccccc2OC1)NC1CCCC1` gave Cav32 inh inactive, CYP2C9 inh inactive, CYP2C19 inhib inactive, CYP2C19 activ inactive and CYP2C9 act inactive.
Screening COC(=O)c1sccc1-c1ccc(/C=N/OC(=O)c2ccccc2)o1 returned Cav32 inh inactive, CYP2C9 inh inactive, CYP2C19 inhib inactive, CYP2C19 activ inactive and CYP2C9 act inactive.

Assay outcomes deposited in PubChem BioAssay by several laboratories.
